Assay outcomes deposited in PubChem by Center for Chemical Genomics, University of Michigan.
The sample as a whole holds a higher share of hits than the screen did.
Dicer processing: inhibitors of human Dicer processing of pre-microRNA. cat-ELCCA pre-miR-21 Dicer processing, chemiluminescence; hits give high values. Q9UPY3. AID 1347074. actives 6% (n = 47,000). z-score at 25 µM; in the data active = z-score above about 3, passing the limit was not always enough;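 note: plate controls were vehicle for no effect and no enzyme for full effect; higher signal means more uncleaved substrate so more Dicer inhibition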
Target sequence (Q9UPY3 whole entry, looked up): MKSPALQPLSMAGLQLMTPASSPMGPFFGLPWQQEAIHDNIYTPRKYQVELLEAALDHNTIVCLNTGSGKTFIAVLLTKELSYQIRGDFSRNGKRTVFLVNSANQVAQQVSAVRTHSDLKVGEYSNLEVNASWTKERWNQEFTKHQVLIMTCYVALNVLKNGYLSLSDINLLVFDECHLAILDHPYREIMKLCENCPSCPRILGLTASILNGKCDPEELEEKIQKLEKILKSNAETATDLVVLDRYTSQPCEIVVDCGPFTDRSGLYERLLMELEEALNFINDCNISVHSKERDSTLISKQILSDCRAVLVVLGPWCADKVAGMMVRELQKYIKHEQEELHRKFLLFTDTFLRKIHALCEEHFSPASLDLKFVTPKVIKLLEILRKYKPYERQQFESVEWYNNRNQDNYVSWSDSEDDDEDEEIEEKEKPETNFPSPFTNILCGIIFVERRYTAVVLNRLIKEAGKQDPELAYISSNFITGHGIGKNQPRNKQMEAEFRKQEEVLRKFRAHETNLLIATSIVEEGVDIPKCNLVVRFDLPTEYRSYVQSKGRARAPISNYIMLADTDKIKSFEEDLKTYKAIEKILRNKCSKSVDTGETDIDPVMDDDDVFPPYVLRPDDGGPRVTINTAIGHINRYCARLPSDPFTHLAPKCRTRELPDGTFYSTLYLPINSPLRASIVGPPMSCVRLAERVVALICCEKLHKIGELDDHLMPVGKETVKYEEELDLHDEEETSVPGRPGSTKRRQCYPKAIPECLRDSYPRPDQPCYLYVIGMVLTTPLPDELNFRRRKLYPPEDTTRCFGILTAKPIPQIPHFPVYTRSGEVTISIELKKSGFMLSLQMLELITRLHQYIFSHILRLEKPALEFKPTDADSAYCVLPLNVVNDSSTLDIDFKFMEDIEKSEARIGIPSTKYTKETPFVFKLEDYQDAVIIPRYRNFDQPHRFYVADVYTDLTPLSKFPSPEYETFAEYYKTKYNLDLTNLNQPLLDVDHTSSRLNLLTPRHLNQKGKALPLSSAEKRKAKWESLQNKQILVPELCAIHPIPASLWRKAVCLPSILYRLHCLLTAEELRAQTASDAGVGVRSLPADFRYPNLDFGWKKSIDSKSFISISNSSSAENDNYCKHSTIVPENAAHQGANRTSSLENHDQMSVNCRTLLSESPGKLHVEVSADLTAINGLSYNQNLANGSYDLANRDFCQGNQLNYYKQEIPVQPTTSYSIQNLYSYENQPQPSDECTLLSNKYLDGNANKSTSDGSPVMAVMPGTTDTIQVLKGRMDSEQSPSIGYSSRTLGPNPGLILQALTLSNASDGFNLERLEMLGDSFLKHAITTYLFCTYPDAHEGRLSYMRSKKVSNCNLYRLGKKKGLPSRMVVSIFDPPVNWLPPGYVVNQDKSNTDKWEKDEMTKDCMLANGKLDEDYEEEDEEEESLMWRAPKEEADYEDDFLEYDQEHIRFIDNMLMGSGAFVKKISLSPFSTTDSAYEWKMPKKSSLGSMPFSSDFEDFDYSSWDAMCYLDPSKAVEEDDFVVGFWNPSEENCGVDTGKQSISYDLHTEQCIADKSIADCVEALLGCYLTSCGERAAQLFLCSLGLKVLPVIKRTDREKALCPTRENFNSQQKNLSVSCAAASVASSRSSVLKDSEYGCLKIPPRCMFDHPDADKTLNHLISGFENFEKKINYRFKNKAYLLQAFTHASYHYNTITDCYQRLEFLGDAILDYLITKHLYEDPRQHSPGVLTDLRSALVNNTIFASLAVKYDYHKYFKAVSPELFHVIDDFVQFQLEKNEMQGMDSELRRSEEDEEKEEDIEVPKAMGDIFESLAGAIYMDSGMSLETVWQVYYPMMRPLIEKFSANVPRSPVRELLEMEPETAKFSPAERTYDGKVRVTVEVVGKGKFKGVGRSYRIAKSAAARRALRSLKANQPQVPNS
* marks the source's active call; other numbers are inactive results.

SMILES | Dicer processing
COC(=O)CC1(C(=O)OC)Oc2ccccc2C(=O)N1c1cc(Cl)cc(Cl)c1 (stereo unspecified) | -0.2
CCn1c(SCC(=O)O)nc2cc(Cl)ccc21 | 0.05
O=C(CCSc1nc(-c2ccc3c(c2)OCO3)cc(C(F)(F)F)n1)N1CCCC1 | 0.35
O=C(O)c1ccc(NS(=O)(=O)c2ccc3c4c(cccc24)C(=O)S3)cc1 | 0.67
CCCN(CCC)C(=S)NC(=O)c1cccc([N+](=O)[O-])c1 | 1.9
Cc1ccc(CN2C(=O)CSC2c2cccc(Br)c2)cc1 (stereo unspecified) | 0.26
COc1c(/C=C(\NC(C)=O)C(=O)O)cccc1OC1CCCC1 | -1.3
O=C1ON=C(c2ccccc2)/C1=C1\SC(C(=O)c2ccccc2)=NN1c1ccccc1 | 3.5*
COc1ccc(Cl)cc1NC(=O)c1cc2nc(-c3ccco3)cc(C(F)(F)F)n2n1 | -0.57
CC(C)c1ccc(N2CC(C(=O)O)CC2=O)cc1 (stereo unspecified) | 7.6
Cc1cc2n(n1)C(c1sccc1C)Nc1ccccc1-2 (stereo unspecified) | 1.2
CN(C(=O)CC#N)c1ccc(F)cc1F | -0.21
Cn1c(-c2c(CCC(=O)O)oc3cc(O)ccc3c2=O)nc2ccccc21 | 1.3
COC(=O)c1sccc1Oc1ccc(C(F)(F)F)cc1NC(=O)c1cnn(-c2ccc([N+](=O)[O-])cc2)c1C(F)(F)F | 4*
CN(C)c1ccc(/C=C/c2nc(-c3ccccc3O)n[nH]2)cc1 | 3
CNNC(=S)Nc1ccc(Cl)cc1 | 0.59
O=C(O)c1ccc(Nc2nc(-c3cccnc3)cs2)cc1 | 6.6*
COc1ccc(C(C)=O)c(NC(C)=O)c1 | -1.8
CC(=O)Nc1cc(C(=O)c2ccc(Cl)cc2)nn(-c2ccccc2)c1=O | 13
O=C(CCN(Cc1ccco1)S(=O)(=O)c1ccc(Cl)cc1)NNC(=O)Nc1ccc(Cl)cc1 | 2.1
O=c1c(F)cn(C2CCCO2)c(=O)n1Cc1cccc2ccccc12 (stereo unspecified) | -0.96
CCOC(=O)c1sc(=S)n(-c2ccc(OC)cc2)c1C | 4.2*
CCOC(=O)N1CCc2c(sc(N)c2C#N)C1 | -0.06
CCOC(=O)c1sc2c(c1O)c(=O)n(-c1ccccc1)c(=S)n2-c1ccccc1 | -0.09
CCOC(=O)C1=C(C)NC2=C(C(=O)c3ccccc32)C1c1cccc(OC)c1 (stereo unspecified) | -1.6
SMILES | Dicer processing
CCCc1nnc(NC(CC)OC(=O)c2cc(C)nc3ccccc23)s1 (stereo unspecified) | 3.1*
N#Cc1nn(-c2ccccc2)c(=O)n(Cc2ccccc2)c1=O | 0
O=c1c(C(CN2CCOCC2)c2ccccc2)nc(-c2ccccc2)nn1CN1CCOCC1 (stereo unspecified) | -0.3
O=C(NCc1c(F)cccc1Sc1ccc(Cl)cc1)Nc1ccc(Cl)cc1 | 0.67
CCOC(=O)c1c(NC(=O)COc2ccccc2)sc2c1CCC2 | 0.34
CCn1c(SCC(=O)c2c[nH]c3ccccc23)nnc1-c1cccs1 | 2.1
COc1ccc(-c2nc3cc(OC)c(OC)cc3c(=O)o2)cc1 | 2
O=C1CC(c2ccccc2)CC2=C1C(c1cccs1)Nc1ccccc1N2 (stereo unspecified) | -0.49
Nc1nc(Cc2cc3ccccc3[nH]2)nc(NC2CCCCC2)n1 | 4*
CCOc1cc(C2C3=C(CCCC3=O)N(C)C3=C2C(=O)CCC3)ccc1O | 0.15
CCOC(=O)c1sc(-c2ccc(C(F)(F)F)cc2)nc1O | -0.27
c1cc(-c2nc3ccccc3o2)cc(-c2nc3ccccc3o2)c1 | 2.8
O=C(Nc1ccc(Cl)c(-c2nc3cc(Cl)ccc3o2)c1)c1ccc([N+](=O)[O-])o1 | -0.45
O=C(CS(=O)(=O)c1ccc(C(F)(F)F)cn1)NNC(=O)NC(=O)c1ccccc1Cl | 1.3
CSC(SC)=C(C#N)C(=O)c1cccc(C(F)(F)F)c1 | 5.1*
CN(CCc1ccccn1)Cc1ccccn1 | -1
Cc1cccc2nc(-c3ccno3)oc(=O)c12 | 1.3
O=C(Oc1ccc2cc(Br)ccc2c1)c1ccncc1 | -0.55
CCOC(=O)C1CCN(c2cc(C)c(C#N)c3nc4ccccc4n23)CC1 | 2.2
Cn1c(=O)c2c(nc(Sc3ccc(Cl)cc3)n2C)n(C)c1=O | 3.1*
CC(=O)Nc1c(C)sc(C)c1C(=O)O | 0.31
N#Cc1ccc(CN=C(N)N=C(N)N)cc1 | 17
O=C(C1COc2ccccc2O1)N1CCCC1 (stereo unspecified) | 1.1
Cn1c(=O)c(-c2ccccc2)c(O)c2ccccc21 | -0.8
COc1ccc(-c2noc(CSc3nc4ccccc4[nH]3)n2)c(OC)c1 | 1.4
SMILES | Dicer processing
COc1cc(/C=N/n2cnc3c(sc(=S)n3C)c2=O)ccc1O | -1.7
COc1ccccc1N=C1SCC(=O)N1Cc1ccco1 | 4*
CC(C)c1nnc(N2C(=O)c3oc4ccccc4c(=O)c3C2c2cccnc2)s1 (stereo unspecified) | -0.41
C=CCOc1cccc(C2c3c(oc4ccc(F)cc4c3=O)C(=O)N2Cc2ccc3c(c2)OCO3)c1 (stereo unspecified) | -1.8
Cc1ccc(C(=O)C2C(=O)c3ccccc3C2=O)cc1 | 0.21
O=C(/C=C/OC(=O)c1cc(C(F)(F)F)cc(C(F)(F)F)c1)c1ccc(Cl)cc1 | 0.58
Cc1nnc(Nc2ccc(Cl)cc2)s1 | 2.8
Cc1[nH]c2ccccc2c1C(=O)CSc1nnc(Cc2cccs2)n1C | 3.4*
CC(=O)Oc1ccc2oc3c(c2c1)C(=O)CCC3 | 4.8*
